Screening data deposited in PubChem BioAssay by several laboratories.
Compounds with a hit are over-represented: about 6.7% of the library has one in this group of screens.
Mtb FBA inh – Mtb FBA enzyme inhibitors, primary screen, biochemical, fluorescence, strain H37Rv; 2.3% of 360,000 active; AID 588726, 2011; inhibition, % at 1 µM; purified M. tuberculosis FBA, fluorescence read-out;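 note: 0% = vehicle and 100% = reference inhibitor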
GDH-TPI counter-1 – GDH-TPI coupling enzyme inhibitors, primary screen, artefact control for M. tuberculosis FBA inhibitor project, biochemical, absorbance, full deck; GDH-TPI coupled enzyme counterscreen, NADH absorbance; inhibition, % at 4.8 µM; 1.2% of 360,000 active; in the data active = inhibition above about 30%;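 note: 0% = DMSO wells and 100% = wells lacking the enzyme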
BoNT-A LC inh2 – BoNT/A light chain protease inhibitors, primary screen, biochemical, flow cytometry, MLPCN library; inhibition, % at 10 µM; multiplex microsphere protease substrate cleavage; 0.17% of 360,000 active; AID 588499, 2011; in the data active = inhibition above about 30%; note: plate controls were buffer without enzyme for full effect and enzyme alone for no effect
Anthrax LF inh2 – Bacillus anthracis LF protease inhibitors, primary screen, biochemical, multiplex microsphere, MLPCN library. Lethal factor (Bacillus anthracis), P15917. multiplex microsphere protease cleavage assay. inhibition, % at 10 µM. 0.12% of 360,000 active. AID 588501, 2011; in the data active = inhibition above about 30%; note: plate controls were buffer without enzyme for full effect and enzyme alone for no effect
Target sequence (P15917 whole entry, looked up): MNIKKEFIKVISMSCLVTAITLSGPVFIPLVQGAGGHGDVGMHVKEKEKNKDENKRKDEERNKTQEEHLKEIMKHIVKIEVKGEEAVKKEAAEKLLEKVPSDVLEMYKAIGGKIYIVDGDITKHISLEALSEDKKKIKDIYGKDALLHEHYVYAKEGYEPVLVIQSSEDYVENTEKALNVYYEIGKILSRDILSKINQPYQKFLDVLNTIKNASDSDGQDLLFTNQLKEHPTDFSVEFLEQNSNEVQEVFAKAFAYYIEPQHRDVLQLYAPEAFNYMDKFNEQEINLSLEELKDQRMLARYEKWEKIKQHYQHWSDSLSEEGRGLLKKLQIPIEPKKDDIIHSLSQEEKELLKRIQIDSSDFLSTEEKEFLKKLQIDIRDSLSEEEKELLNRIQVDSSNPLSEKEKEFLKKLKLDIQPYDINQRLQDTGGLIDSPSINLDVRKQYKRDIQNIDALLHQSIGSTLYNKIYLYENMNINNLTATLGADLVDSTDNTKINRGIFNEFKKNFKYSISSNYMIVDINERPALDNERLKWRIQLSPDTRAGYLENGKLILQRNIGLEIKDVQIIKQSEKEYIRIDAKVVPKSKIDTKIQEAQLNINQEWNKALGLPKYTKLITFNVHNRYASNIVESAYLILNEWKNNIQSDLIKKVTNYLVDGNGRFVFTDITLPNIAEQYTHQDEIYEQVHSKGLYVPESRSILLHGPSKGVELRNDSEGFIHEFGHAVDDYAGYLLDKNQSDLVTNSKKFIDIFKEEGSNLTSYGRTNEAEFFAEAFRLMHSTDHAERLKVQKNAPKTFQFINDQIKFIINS
BoNT F protease – BoNT/F light chain protease inhibitors, primary screen, biochemical, flow cytometry, MLPCN library | Multiplex microsphere protease cleavage assay | inhibition, % at 10 µM | 0.22% of 360,000 active; in the data active = inhibition above about 35%, passing the limit was not always enough; note: plate controls were buffer without enzyme for full effect and enzyme alone for no effect
Autofluor counter – compound fluorescence in toxin protease inhibitor counterscreen; compound autofluorescence counterscreen, microsphere flow cytometry; hits give high values; fluorescence intensity (no concentration beside the values); 3.1% of 360,000 active; in the data active = fluorescence intensity above about 16000
Mtb FBA inh conf – M. tuberculosis aldolase blockers, biochemical, fluorescence, strain H37Rv, confirmation | purified M. tuberculosis FBA, fluorescence read-out | AID 651616, 2012 | 78% of 5,600 active | shares compounds with Mtb FBA inh | inhibition, % at 1 µM;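 note: 0% = vehicle wells and 100% = reference inhibitor wells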
GDH-TPI counter-2 – GDH-TPI coupling enzyme inhibitors, artefact control for M. tuberculosis FBA inhibitor project, biochemical, fluorescence, high throughput | inhibition, % at 1 µM | GDH-TPI coupled enzyme counterscreen | 81% of 5,600 active | AID 652141, 2013 | shares compounds with Mtb FBA inh; in the data active = inhibition above about 10%
GDH-TPI dose – GDH-TPI coupling enzyme inhibitors, dose response, artefact control for M. tuberculosis FBA inhibitor project, biochemical, fluorescence, IC50; GDH-TPI coupled enzyme assay, artifact counterscreen; shares compounds with Mtb FBA inh; IC50, µM; 79% of 170 active; call rule not given here
* hit, by the source's call; ? = inconclusive; · = no result shown; + = active, no number. Cut-off read from the data, not from the text of the source, unless noted: active = inhibition above about 27%; inactive = the rest.

SMILES | Mtb FBA inh | GDH-TPI counter-1 | BoNT-A LC inh2 | Anthrax LF inh2 | BoNT F protease | Autofluor counter | Mtb FBA inh conf | GDH-TPI counter-2 | others
COc1ccc(/C=C/c2nc(C)c(-c3ccccc3)c(=O)[nH]2)cc1OC | 0.2 | 7.1 | -0.8 | -1.2 | -1.4 | 2557 | · | ·
O=C(CSc1nnnn1-c1ccccc1)c1cc2ccccc2oc1=O | 1.1 | 4.5 | -0.8 | 3.8 | -28.0 | 4399 | · | ·
Cn1c(/C=C/c2ccccc2)nc2ccccc21 | 47.6* | 28.0 | -0.4 | -1.8 | 3.4 | 4364 | 199.1* | 167.7*
CCOc1ccc2nc(NCCCNS(=O)(=O)c3ccccc3)c(C#N)cc2c1 | 36.6* | 3.4 | 6.4 | -4.1 | -5.7 | 6263 | 98.4* | 64.1*
O=c1c2cccnc2n(-c2ccccc2)n1Cc1ccc(Cl)cc1 | 10.7 | 0.9 | -1.4 | -1.8 | -2.3 | 4638 | · | ·
COc1ccc(-c2nc3ccccc3s2)cc1NC(C)=O | 72.7* | 39.0* | 0.6 | 4.7 | -0.7 | 3079 | 138.3* | 117.7*
C=CCn1c(SC)nnc1C1COc2ccccc2O1 (stereo unspecified) | -1.5 | 5.1 | -1.0 | -8.0 | -3.4 | 4892 | · | ·
O=c1[nH]c2cc3c(cc2cc1CN(CCN1CCOCC1)C(=S)NCC1CCCO1)OCO3 (stereo unspecified) | 34.4* | 16.1 | -0.8 | 3.8 | 0.3 | 3339 | 124.4* | 125.0*
Cc1ccc2nc(-c3ccccc3)cn2c1 | 36.8* | -5.0 | -0.2 | -4.3 | -4.1 | 3010 | 98.9* | 88.0*
O=C(Nc1nc(-c2ccccc2)cs1)c1ccc2c(c1)S(=O)(=O)c1ccccc1C2=O | 83.8* | -2.0 | 0.1 | -0.9 | -4.4 | 2548 | + | 157.7*
CS(=O)(=O)c1ccc(Cl)c(C(=O)NC2CCSc3ccccc32)c1 (stereo unspecified) | 63.8* | 0.0 | 0.2 | -0.3 | 0.9 | 5253 | 8.9 | -4.7
CN(C)c1ccc(NC(=O)Nc2ccc3c(c2)c(=O)n(C)n3Cc2ccc(Cl)cc2)cc1 | 7.1 | 10.6 | 0.3 | -12.7 | -20.5 | 2660 | · | ·
O=C(COc1ccc(Cl)cc1)NCCCNC(=O)c1ccccn1 | 0.0 | -12.6 | 1.2 | 4.6 | 3.9 | 4963 | · | ·
CCn1c(/C=N/n2cnnc2)nc2ccccc21 | 28.2* | 47.2* | 0.1 | -0.4 | -6.2 | 6574 | 115.7* | 82.5*
CSc1ncc(C(=O)Nc2cccc(S(N)(=O)=O)c2)n1-c1ccccc1 | 39.3* | -3.3 | -1.9 | 0.2 | -6.6 | 3164 | 168.2* | 131.9*
COCCn1c(SCC(=O)Nc2nnc(C)s2)nnc1-c1cc2ccccc2cc1O | 4.1 | -8.2 | -0.5 | -5.5 | -4.7 | 5944 | · | ·
CCO/C(C)=N/n1c2nc3ccccc3nc2c2c(=O)n(CC(C)C)c(C)nc21 | 33.2* | 21.8 | 3.2 | 0.8 | 3.1 | 2371 | 5.5 | -0.5
Cn1c(=O)c2nc(-c3ccccc3)c(-c3ccccc3)nc2n(C)c1=O | 44.2* | 13.2 | 1.0 | 3.4 | 2.1 | 5645 | 81.0* | 77.8*
O=c1c2ccccc2c(/C=N/n2cnnc2)c(O)n1-c1ccccc1F | 33.1* | 15.9 | 0.1 | -4.1 | -3.9 | 10137 | 2.8 | 2.3
Cc1cc(=O)oc2cc(OCC(=O)OCC(=O)Nc3ccc(C(C)C)cc3)ccc12 | 29.3* | 5.9 | -0.8 | -2.5 | -4.0 | 2222 | 86.3* | 69.3*
Cc1sc(NC(=O)C2C3CCC(C3)C2C(=O)O)c(C(N)=O)c1-c1ccc(C(C)(C)C)cc1 (stereo unspecified) | 1.6 | 4.7 | -0.4 | -7.3 | -6.5 | 9648 | · | ·
O=C(NCc1ccco1)C1CC(c2cc(C(F)(F)F)cc(C(F)(F)F)c2)=NO1 (stereo unspecified) | 5.8 | 11.7 | 0.2 | -4.6 | -2.1 | 2744 | · | ·
CC1=CC=CC2=NC(=O)CC(C)(C(=O)O)N12 (stereo unspecified) | 102.7* | 0.6 | -0.6 | -2.3 | 2.5 | 4259 | 21.4 | 13.6*
COC(=O)C(Oc1ccc2c(-c3ccc(OC)cc3)cc(=O)oc2c1)c1ccccc1 (stereo unspecified) | -6.0 | 7.8 | 0.1 | -2.0 | -3.5 | 2489 | · | ·
COc1cccc(N2CCN(C(=O)c3cc4c(OC)c(OC)c(OC)cc4[nH]3)CC2)c1 | 0.9 | -8.0 | -0.8 | -4.6 | 2.3 | 3253 | · | ·
SMILES | Mtb FBA inh | GDH-TPI counter-1 | BoNT-A LC inh2 | Anthrax LF inh2 | BoNT F protease | Autofluor counter | Mtb FBA inh conf | GDH-TPI counter-2 | others
Cc1cc(C)c2c(N)c(C(=O)NNC(=O)c3ccccc3)sc2n1 | 6.3 | 3.1 | 0.2 | -5.2 | -2.4 | 4563 | · | ·
COc1cc2[nH]c(C(=O)N3CCN(c4ccccc4F)CC3)cc2c(OC)c1OC | 44.5* | 11.0 | -3.0 | 10.1 | -11.8 | 3297 | + | +
O=c1[nH]c(CSc2ncnc3sccc23)nc2cc(C(F)(F)F)ccc12 | 1.6 | -2.4 | -1.2 | -3.3 | -4.5 | 4340 | · | ·
CCn1nc(C)c(CN2CCc3c([nH]c4ccccc34)C2c2ccc(F)c(OC)c2)c1C (stereo unspecified) | 4.1 | 12.3 | -2.5 | -3.0 | -18.3 | 3626 | · | ·
Cn1c2ccccc2c2c(C(=O)N3CCC4(CC3)OCCO4)cn(C3CCCCC3)c(=O)c21 | 14.8 | -0.4 | 0.9 | -1.4 | 1.3 | 2752 | · | ·
Cc1c(OCc2nn[nH]n2)ccc2c3c(c(=O)oc12)CCC(C)C3 (stereo unspecified) | 107.1* | 26.6 | ? | -9.9 | -1.2 | 22299* | + | 154.7*
CCOC(=O)Nc1ccc(C)cc1C | 3.7 | 5.8 | -0.8 | -5.4 | 8.9 | 3594 | · | ·
CCc1c(C)nc2c(-c3ccccc3)c(-c3ccccc3)[nH]n2c1=O | 19.1 | -4.8 | -2.5 | 9.1 | -16.9 | 3915 | · | ·
C/C(=N\NC(=O)COc1ccccc1-c1ccccc1)c1ccc(O)cc1O | -4.0 | 8.8 | -0.1 | -3.7 | -6.7 | 4503 | · | ·
COc1ccc(C(O)c2ncc(-c3ccccc3Cl)[nH]2)cc1 (stereo unspecified) | 4.1 | 2.2 | 0.0 | -3.8 | -4.0 | 3983 | · | ·
CC(=O)NCCNc1nc2cc(-c3ccc(C)cc3)sc2c(=O)n1C | 3.1 | 17.7 | -0.5 | -2.8 | 3.5 | 3593 | · | ·
O=C(CCCOc1ccc(Cl)cc1Cl)Nc1ccc(O)cc1C(=O)O | 30.2* | 25.9 | 0.5 | -6.3 | -4.2 | 3379 | + | +
CCOC(=O)Nc1nnc(-c2cccc(OC)c2)s1 | 97.8* | 10.5 | 0.5 | -4.8 | -25.8 | 4527 | + | 178.1*
O=C(O)C(Oc1ccc2cc(-c3ccc(Cl)cc3)c(=O)oc2c1)c1ccccc1 (stereo unspecified) | 103.7* | 4.4 | -4.2 | 13.9 | ? | 4346 | + | +
